Laboratory results: PubChem BioAssay (EPA / NIEHS)
Inconclusive results are not listed. Activity calls are given as the source filed them. How the source made its calls, unless noted: active means hit-call score of the fitted dose curve at least 0.9, where 1 is the maximum; inactive means score below 0.9.

Key:
[1] = read-out: Transforming Growth Factor (TGFB1), TGFB1 (gene 7040); assay: LTEA_HepaRG_TGFB1: Life Technologies and Expression Analysis (LTEA) Assay for Transforming Growth Factor (TGFB1) Transporter using HepaRG (AID 2283533); conditions: mRNA level, 48 h; actives raise or lower the signal
How it was run: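 HepaRG, 48 h post-plating, switched to serum-free induction medium; chemicals 100 uM top, half-log, 8 pts, 0.5% DMSO, dup; 48 h exposure; RNA → Fluidigm TaqMan qRT-PCR; norm ACTB/GAPDH/POLR2A; bidirectional fit vs DMSO.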

TIMP1, TIMP1 (gene 7076) = assay: LTEA_HepaRG_TIMP1: Life Technologies and Expression Analysis (LTEA) Assay for TIMP1 using HepaRG (AID 2283534); conditions: mRNA level, 48 h; actives raise or lower the signal
How it was run: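 Readout is TIMP1 mRNA level measured by qRT-PCR and normalized to three housekeeping genes. Human HepaRG cells were treated for 48 h in duplicate at eight concentrations up to 100 uM (0.5% DMSO); gain or loss fitted against DMSO.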

[2] = read-out: Tumor necrosis factor receptor 1 (TNFRSF1A), TNFRSF1A (gene 7132); assay: LTEA_HepaRG_TNFRSF1A: Life Technologies and Expression Analysis (LTEA) Assay for Tumor necrosis factor receptor 1 (TNFRSF1A) using HepaRG (AID 2283535); conditions: mRNA level, 48 h; actives raise or lower the signal
How it was run: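 Read-out is TNFRSF1A transcript level by TaqMan qRT-PCR, normalized to three housekeeping genes, scored as gain or loss of signal versus 0.5% DMSO. Human HepaRG cells received test chemicals for 48 h at up to 100 uM (half-log series).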

[3] = read-out: Thyroid Hormone Responsive (THRSP), THRSP (gene 7069); assay: LTEA_HepaRG_THRSP: Life Technologies and Expression Analysis (LTEA) Assay for Thyroid Hormone Responsive (THRSP) using HepaRG (AID 2283536); conditions: mRNA level, 48 h; actives raise or lower the signal
How it was run: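 mRNA induction or loss relative to 0.5% DMSO vehicle was fitted bidirectionally across an eight-point curve whose highest exposure was 100 uM. Human HepaRG liver cells received chemicals in duplicate over 48 h before RNA extraction.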

[4] = read-out: Cellular tumor antigen p53 (Homo sapiens) (UniProt P04637); assay: LTEA_HepaRG_TP53: Life Technologies and Expression Analysis (LTEA) Assay for Tumor Protein P53 (TP53) using HepaRG (AID 2283537); conditions: mRNA level, 48 h; actives raise or lower the signal
How it was run: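 Differentiated HepaRG cells in serum-free induction medium exposed 48 h in duplicate to 8 half-log concentrations, top 100 uM, 0.5% DMSO. TP53 mRNA by TaqMan qRT-PCR (Fluidigm), normalized to ACTB, GAPDH, POLR2A; fitted bidirectionally versus DMSO.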

[5] = read-out: UDP glucuronosyltransferase (UGT1A1), UGT1A1 (gene 54658); assay: LTEA_HepaRG_UGT1A1: Life Technologies and Expression Analysis (LTEA) Assay for UDP glucuronosyltransferase (UGT1A1) using HepaRG (AID 2283538); conditions: mRNA level, 48 h; actives raise or lower the signal
How it was run: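 Differentiated human HepaRG cells in serum-free induction medium were exposed in duplicate for 48 h to eight half-log concentrations up to 100 uM in 0.5% DMSO. UGT1A1 mRNA was quantified by TaqMan qRT-PCR, normalized to ACTB, GAPDH and POLR2A, and fitted bidirectionally against DMSO.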

[6] = read-out: UDP glucuronosyltransferase (UGT1A6), UGT1A6 (gene 54578); assay: LTEA_HepaRG_UGT1A6: Life Technologies and Expression Analysis (LTEA) Assay for UDP glucuronosyltransferase (UGT1A6) using HepaRG (AID 2283539); conditions: mRNA level, 48 h; actives raise or lower the signal
How it was run: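 HepaRG, 48 h post-plating switch to serum-free induction medium; chemical 48 h, 100 uM top, half-log x8, duplicate, 0.5% DMSO. Phenobarbital 1mM induction control. UGT1A6 mRNA by TaqMan qRT-PCR; gain/loss fit vs DMSO.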

[7] = read-out: X-box binding protein 1 (XBP1), XBP1 (gene 7494); assay: LTEA_HepaRG_XBP1: Life Technologies and Expression Analysis (LTEA) Assay for X-box binding protein 1 (XBP1) using HepaRG (AID 2283540); conditions: mRNA level, 48 h; actives raise or lower the signal
How it was run: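 Transcript levels of XBP1, measured by qRT-PCR and normalised to three housekeeping genes, were fitted bidirectionally relative to 0.5% DMSO controls. Human HepaRG cells received eight-point half-log dilutions from 100 uM for 48 h.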

[8] = LTEA_HepaRG_LDH_cytotoxicity: Cytotoxicity Assessment in the Life Technologies and Expression Analysis (LTEA) Assay (AID 2283563; active means hit-call score of the fitted dose curve at least 0.9, where 1 is the maximum;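 on AC50: LDH activity released into spent culture medium as a marker of cell death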)
How it was run: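 Cells were thawed and plated for 48 h. Medium was then replaced with serum-free induction medium. Chemicals (8 half-log points, maximum 100 uM, 0.5% DMSO) were added in duplicate for 48 h, after which spent medium was assayed for LDH.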

[9] = ATG_XTT_Cytotoxicity: Cytotoxicity Assessment in the Attagene TRANS-FACTORIAL HepG2 Assay (AID 2283584; active means hit-call score of the fitted dose curve at least 0.9, where 1 is the maximum)
How it was run: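 Cells: human HepG2, transiently transfected with MRTU reporter constructs. Exposure 24 h. Readout: XTT, cell number. Baseline/neg ctrl DMSO; loss-of-signal scored.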

Measured: AC50

Sequence of Cellular tumor antigen p53 (Homo sapiens) (P04637 whole entry, looked up): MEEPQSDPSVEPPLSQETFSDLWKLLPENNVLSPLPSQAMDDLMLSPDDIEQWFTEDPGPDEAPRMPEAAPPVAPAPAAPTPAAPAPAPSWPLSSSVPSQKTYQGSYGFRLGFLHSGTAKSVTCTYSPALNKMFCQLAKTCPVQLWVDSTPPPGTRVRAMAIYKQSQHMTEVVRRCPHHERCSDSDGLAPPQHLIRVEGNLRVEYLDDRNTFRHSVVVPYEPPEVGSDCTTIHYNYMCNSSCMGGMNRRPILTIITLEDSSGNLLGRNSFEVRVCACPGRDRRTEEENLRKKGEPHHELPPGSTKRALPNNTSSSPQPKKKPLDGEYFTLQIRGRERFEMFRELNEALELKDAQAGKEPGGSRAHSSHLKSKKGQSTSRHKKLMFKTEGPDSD

C[C@]12C=CC(=O)C=C1CC[C@H]1[C@@H]3C[C@@H](O)[C@](O)(C(=O)CO)[C@@]3(C)C[C@H](O)[C@@]12F
inactive: all assays above

CC(=O)c1ccccc1
not listed: [9]
inactive: all other assays above

O=C(O)c1cccc(C[C@@H]2COc3ccc(OCc4nc5cc(F)ccc5s4)cc3[C@@H]2O)c1
active: [3] 80.5 µM | [8] 75.6 µM
not listed: [9]
inactive: all other assays above

CCc1ccc(O)c(C(C)(C)C)c1
inactive: all assays above

OCC(CO)(CO)CO
not listed: [4]
inactive: all other assays above

O=C(NO)C1(NS(=O)(=O)c2ccc(Oc3ccc(F)cc3)cc2)CCOCC1
active: [3] 78.1 µM | [5] 12.2 µM | [6] 77.7 µM
not listed: [4] | [9]
inactive: all other assays above

OC[C@H]1O[C@@H]2O[C@H]3[C@H](O)[C@@H](O)[C@@H](O[C@H]4[C@H](O)[C@@H](O)[C@@H](O[C@H]5[C@H](O)[C@@H](O)[C@@H](O[C@H]6[C@H](O)[C@@H](O)[C@@H](O[C@H]7[C@H](O)[C@@H](O)[C@@H](O[C@H]1[C@H](O)[C@H]2O)O[C@@H]7CO)O[C@@H]6CO)O[C@@H]5CO)O[C@@H]4CO)O[C@@H]3CO
not listed: [4]
inactive: all other assays above

O=C(N[C@H](CO)[C@H](O)c1ccc([N+](=O)[O-])cc1)C(Cl)Cl
inactive: [9]

C[C@@H](Oc1ccc(CNC(=O)c2cccnc2Oc2ccc3c(c2)OCO3)c(F)c1)C(=O)O
not listed: [4] | [9]
inactive: all other assays above

OCc1c[nH]c2ccccc12
inactive: [9]

CCCOc1ccc(S(=O)(=O)N2CCN(CC)CC2)cc1-c1nc2c(CC)n(Cc3ccccn3)nc2c(=O)[nH]1
active: [1] 26.3 µM | [3] 50 µM | [5] 4.74 µM
not listed: [4] | [9]
inactive: all other assays above

NC(=O)N1c2ccccc2C=Cc2ccccc21
active: [5] 21.6 µM
not listed: [4]
inactive: all other assays above

COS(C)(=O)=O
not listed: [4] | [9]
inactive: all other assays above

O=C(O)CO
inactive: [9]

OCCNCCO
active: [5] 9.92 µM | [7] 50 µM
not listed: [4]
inactive: all other assays above

O=S(=O)(O)c1ccc(N=Nc2c(O)ccc3cc(S(=O)(=O)O)ccc23)cc1
not listed: [4] | [9]
inactive: all other assays above

c1ccc2c(c1)-c1cccc3c1c-2cc1ccccc13
active: TIMP1, TIMP1 (gene 7076) 4.93 µM | [2] 14.7 µM | [3] 27.7 µM | [7] 12.7 µM
not listed: [4]
inactive: all other assays above

COc1cc2c(c(OC)c1OC)-c1ccc(OC)c(=O)cc1[C@@H](NC(C)=O)CC2
inactive: TIMP1, TIMP1 (gene 7076) | [2] | [8] | [9]
active: [1] 0.04 µM | [3] 0.073 µM | [5] 0.113 µM | [6] 0.237 µM | [7] 0.218 µM

Nc1ccn([C@@H]2O[C@H](CO)[C@@H](O)[C@@H]2O)c(=O)n1
not listed: [4]
inactive: all other assays above

CCCC(CCC)C(=O)O
not listed: [4]
inactive: all other assays above

CC(C)CC(C)O (configuration not stated)
not listed: [4]
inactive: all other assays above

OC[C@H]1O[C@@](CO)(O[C@H]2O[C@H](CO)[C@@H](O)[C@H](O)[C@H]2O)[C@@H](O)[C@@H]1O
not listed: [4]
inactive: all other assays above

O=C(O)[C@H](O)[C@@H](O)C(=O)O
not listed: [4] | [9]
inactive: all other assays above

CC[C@H](C)C(=O)O[C@H]1C[C@H](O)C=C2C=C[C@H](C)[C@H](CC[C@@H](O)C[C@@H](O)CC(=O)O)[C@H]21
active: [3] 21.9 µM
not listed: [4]
inactive: all other assays above

COc1cc(C(C)C)c2c(c1)S(=O)(=O)N(COc1cc(=O)n3cccc(OCCN4CCCCC4)c3n1)C2=O
active: TIMP1, TIMP1 (gene 7076) 19.8 µM | [3] 20.8 µM | [5] 22.6 µM | [6] 19.9 µM | [8] 19.2 µM
inactive: [1] | [2] | [7]

CNC(C)=O
not listed: [4]
inactive: all other assays above

CC(C)C(=O)Nc1ccc([N+](=O)[O-])c(C(F)(F)F)c1
inactive: [1] | [2] | [8] | [9]
active: TIMP1, TIMP1 (gene 7076) 28.7 µM | [3] 10.9 µM | [5] 90.1 µM | [6] 74.7 µM | [7] 12.2 µM

O=C(O)c1cccc(C(=O)O)c1
not listed: [1] | [4]
inactive: all other assays above

Cc1nccn1-c1ccc(Sc2cccc(C3(C(N)=O)CCOCC3)c2)cc1
inactive: TIMP1, TIMP1 (gene 7076)
active: [1] 24.8 µM | [2] 7.54 µM | [3] 10.8 µM | [5] 23 µM | [6] 19.1 µM | [7] 7.33 µM | [8] 20.3 µM

CCCCCCOC(=O)CC(CC(=O)OCCCCCC)(OC(=O)CCC)C(=O)OCCCCCC
not listed: [4]
inactive: all other assays above

C=CCc1cc(S(=O)(=O)c2ccc(O)c(CC=C)c2)ccc1O
active: [3] 88.4 µM | [6] 80.7 µM | [7] 66.7 µM | [8] 76.7 µM
not listed: [4]
inactive: all other assays above

CC(C)CCCCCCOC(=O)C1CCCCC1C(=O)OCCCCCCC(C)C (configuration not stated)
active: [2] 0.00316 µM
not listed: [4] | [9]
inactive: all other assays above

O=c1[nH]cnc2c1ncn2[C@H]1CC[C@@H](CO)O1
not listed: [4]
inactive: all other assays above

Cc1ncc([C@@H](CCCCCCc2ccc3c(n2)NCCC3)CC(=O)O)cn1
not listed: [4] | [9]
inactive: all other assays above

NC(=O)N(O)[C@@H]1COc2cc(OCc3ccccc3)ccc21
not listed: [4] | [9]
inactive: all other assays above

Cc1cccc(O)c1C
inactive: [9]

CCCCCOC(C)=O
not listed: [4] | [8]
inactive: all other assays above

NC(N)=O
not listed: [4]
inactive: all other assays above

Cc1ccc(S(=O)(=O)NC(=O)NN2CCCCCC2)cc1
not listed: [4]
inactive: all other assays above

S=P(N1CC1)(N1CC1)N1CC1
inactive: [9]

COCc1nnc(-c2ccc[n+]([O-])c2)n1-c1c(Cl)c(Cl)cc2[nH]c(=O)c(=O)[nH]c12
not listed: [4] | [9]
inactive: all other assays above
